# Results taken from PubChem BioAssay.
# Where “and” joins values, the source holds several entries; their conditions need not be identical. Identical values can stand only once. Calls of active or inactive are those of the source.
# Experiments:
# [1] = anti-His antibody binders, primary screen, artefact control for SMM control protein annotation, biochemical, small-molecule microarray, 635 nm fluorescence (AID 1128); conditions: anti-His Alexa647 antibody binding, higher = more signal;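 further: score merges feature fluorescence with signal-to-noise for each printed compound spot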
# [2] = system: Human papillomavirus type 1a E7 protein (residues 1-88); assay: HPV1a E7 small-molecule binders, primary screen, biochemical, small-molecule microarray, residues 1-88, 635 nm (AID 1129); conditions: small-molecule microarray binding, fluorescence 635 nm; higher = more signal
# [3] = molecular target: Focal adhesion kinase 1 (Homo sapiens) (UniProt Q05397); assay: small-molecule microarray binders of FAK, primary screen, biochemical, 635/667 nm fluorescence, BSA, DTT (AID 1130); conditions: PTK2 binding, 635 nm fluorescence, higher = more signal;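 further: composite of spot emission at 667 nm and signal to noise over triplicate slides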
# Focal adhesion kinase 1 (Homo sapiens), sequence (Q05397 whole entry, looked up): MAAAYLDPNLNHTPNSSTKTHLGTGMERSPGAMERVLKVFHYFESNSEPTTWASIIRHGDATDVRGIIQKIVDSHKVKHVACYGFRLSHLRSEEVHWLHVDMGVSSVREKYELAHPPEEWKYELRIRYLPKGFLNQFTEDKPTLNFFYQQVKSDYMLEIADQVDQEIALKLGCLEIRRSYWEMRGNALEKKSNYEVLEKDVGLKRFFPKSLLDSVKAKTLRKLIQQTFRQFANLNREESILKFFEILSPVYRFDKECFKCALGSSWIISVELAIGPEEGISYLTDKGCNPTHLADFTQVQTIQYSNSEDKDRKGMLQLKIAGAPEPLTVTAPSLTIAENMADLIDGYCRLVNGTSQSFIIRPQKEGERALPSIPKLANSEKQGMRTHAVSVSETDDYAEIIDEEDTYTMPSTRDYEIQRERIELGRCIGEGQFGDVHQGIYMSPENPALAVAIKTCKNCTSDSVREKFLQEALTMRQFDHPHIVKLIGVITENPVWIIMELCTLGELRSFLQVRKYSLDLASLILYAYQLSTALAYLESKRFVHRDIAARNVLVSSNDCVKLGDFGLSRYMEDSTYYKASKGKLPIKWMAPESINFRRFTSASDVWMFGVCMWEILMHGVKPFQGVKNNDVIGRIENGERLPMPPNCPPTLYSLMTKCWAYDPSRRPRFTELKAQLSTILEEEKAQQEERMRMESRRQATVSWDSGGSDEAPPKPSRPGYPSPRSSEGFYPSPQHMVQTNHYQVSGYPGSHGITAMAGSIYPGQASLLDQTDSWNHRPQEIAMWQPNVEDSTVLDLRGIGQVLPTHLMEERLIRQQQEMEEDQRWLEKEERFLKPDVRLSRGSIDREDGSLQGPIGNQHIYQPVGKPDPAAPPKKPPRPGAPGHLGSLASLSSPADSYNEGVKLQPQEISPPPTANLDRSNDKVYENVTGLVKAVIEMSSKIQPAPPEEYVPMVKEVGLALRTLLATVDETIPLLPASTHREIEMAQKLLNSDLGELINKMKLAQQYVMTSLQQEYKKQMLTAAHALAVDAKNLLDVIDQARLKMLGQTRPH
# [4] = system: Fibrinogen (Alexa647-labelled); assay: fibrinogen binders on compound microarrays, profiling panel, artefact control for SMM control-protein annotation, biochemical, small-molecule microarray, 635/667 nm fluorescence (AID 1131); conditions: fibrinogen-A647 binding fluorescence, higher = more signal;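 further: z-score merges 667 nm fluorescence with per-spot signal-to-noise over triplicate slides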
# [5] = molecular target: Follistatin (Homo sapiens) (UniProt P19883); assay: follistatin binders on small-molecule microarrays, primary screen, biochemical, small-molecule microarray, 635/667 nm fluorescence (AID 1132); conditions: FST binding, 635 nm fluorescence, higher = more signal
# Follistatin (Homo sapiens), sequence (P19883 whole entry, looked up): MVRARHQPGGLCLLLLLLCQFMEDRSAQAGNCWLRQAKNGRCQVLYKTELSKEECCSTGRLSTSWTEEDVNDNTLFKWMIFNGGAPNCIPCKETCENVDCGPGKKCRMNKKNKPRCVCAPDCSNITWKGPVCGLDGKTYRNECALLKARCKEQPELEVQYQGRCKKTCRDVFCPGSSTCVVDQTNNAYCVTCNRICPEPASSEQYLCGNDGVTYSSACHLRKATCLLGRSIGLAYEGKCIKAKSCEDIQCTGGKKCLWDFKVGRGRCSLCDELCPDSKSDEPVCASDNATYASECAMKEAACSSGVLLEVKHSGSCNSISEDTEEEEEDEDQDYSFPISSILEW
# [6] = molecular target: Fibroblast growth factor 2 (Homo sapiens) (UniProt P09038); assay: FGF2 binders on small-molecule microarrays, primary screen, biochemical, small-molecule microarray, 635/667 nm fluorescence (AID 1133); conditions: small-molecule microarray binding, FGF2, fluorescence 635/667; higher = more signal
# Fibroblast growth factor 2 (Homo sapiens), sequence (P09038 whole entry, looked up): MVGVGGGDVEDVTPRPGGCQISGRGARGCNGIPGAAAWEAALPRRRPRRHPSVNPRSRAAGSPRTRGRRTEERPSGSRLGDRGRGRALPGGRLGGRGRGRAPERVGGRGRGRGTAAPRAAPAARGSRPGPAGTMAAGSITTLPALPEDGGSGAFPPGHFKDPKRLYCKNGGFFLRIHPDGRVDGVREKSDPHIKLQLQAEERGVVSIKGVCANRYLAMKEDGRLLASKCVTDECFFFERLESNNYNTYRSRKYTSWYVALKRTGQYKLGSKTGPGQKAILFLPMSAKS
# [7] = mitochondrial membrane potential change in A549 cells, profiling panel, cell-based, JC-1 fluorescence, basal, 24 h, 100 nL (AID 1138); conditions: higher = more signal;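 further: A549 lung adenocarcinoma cells under basal conditions with no added stimulus; test concentration not given here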
# Lefty1 = Lefty1 binders on small-molecule microarrays, primary screen, biochemical, small-molecule microarray, 635/667 nm fluorescence (AID 1139); conditions: small-molecule microarray binding, fluorescence 635/667; higher = more signal
# [8] = system: wheat germ agglutinin (Triticum aestivum), Alexa647-labelled; assay: wheat germ agglutinin binders on compound microarrays, profiling panel, artefact control for SMM control-protein annotation, biochemical, small-molecule microarray, 635/667 nm fluorescence (AID 1140); conditions: WGA-A647 binding, 635 nm fluorescence, higher = more signal;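 further: score merges 667 nm feature emission with signal to noise over triplicate slides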
# [9] = molecular target: Luciferin 4-monooxygenase (Photinus pyralis) (UniProt P08659); assay: firefly luciferase enzyme inhibitors, primary screen, biochemical, luminescence, purified enzyme, 2006 set (AID 1141); conditions: SteadyGlo luminescence, 30 min, higher = more signal, called active from +8 up or from −8 down;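 further: cell-free assay with purified firefly luciferase at 100 ng per well in PBS; test concentration not given here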
# Luciferin 4-monooxygenase (Photinus pyralis), sequence (P08659 whole entry, looked up): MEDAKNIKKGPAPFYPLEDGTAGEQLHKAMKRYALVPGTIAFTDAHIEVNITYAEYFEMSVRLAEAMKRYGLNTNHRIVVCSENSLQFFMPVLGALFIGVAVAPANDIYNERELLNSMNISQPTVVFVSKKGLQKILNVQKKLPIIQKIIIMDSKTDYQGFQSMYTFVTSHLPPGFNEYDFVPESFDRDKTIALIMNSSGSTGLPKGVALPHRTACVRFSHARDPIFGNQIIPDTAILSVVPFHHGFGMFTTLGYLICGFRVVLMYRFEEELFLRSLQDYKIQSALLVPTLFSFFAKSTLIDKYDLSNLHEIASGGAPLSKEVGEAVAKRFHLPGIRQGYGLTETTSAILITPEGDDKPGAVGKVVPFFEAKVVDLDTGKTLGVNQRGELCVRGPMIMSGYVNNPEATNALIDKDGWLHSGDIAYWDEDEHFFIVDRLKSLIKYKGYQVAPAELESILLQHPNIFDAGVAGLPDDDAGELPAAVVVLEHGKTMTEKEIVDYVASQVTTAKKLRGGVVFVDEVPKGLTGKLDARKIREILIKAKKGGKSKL
SMILES,composite z-score [1],composite z-score [2],composite z-score [3],composite z-score [4],composite z-score [5],composite z-score [6],z-score [7],composite z-score (Lefty1),composite z-score [8],z-score [9]
C=CC[C@@H](O)c1ccc(OCCO)cc1,0.7 and -0.687,0.301 and -0.59,-0.595 and -0.79,-1.34 and -0.494,0.716 and -0.517,-0.418 and -1.58,0.856 and 0.491,-0.146 and -0.805,-0.455 and 0.763,-6.43 (inactive) and -6.38 (inactive)
C=CCN(CCCC)C(=O)C1N(CCCCCCO)C(=O)C2C(C(=O)O)C3C=CC21O3 (stereo not given),-1.27 and 0.826,-0.618 and -0.472,-0.725 and -0.445,-0.574 and -1.65,-1.74 and -2.89,-1.97 and -2.02,-0.242 and 0.214,-2.3 and -2.2,0.483 and -1.28,0.314 (inactive) and 0.488 (inactive)
C=CC[C@@H](O)c1ccc(O)c2ccccc12,1.02 and 1.68,0.647 and 1.11,-0.618 and 0.11,0.353 and 0.0525,1.38 and 1.39,1.48 and 1.7,0.388 and -0.59,1.4 and 1.06,0.175 and 0.379,-2.65 (inactive) and -2.18 (inactive)
CC(C)N1CC=CC23O[C@@H]4C=CCCOC(=O)C4[C@H]2C(=O)N(C(C)CO)[C@@H]3C1=O (stereo not given in full),0.412 and -0.876,-0.149 and -1.45,-0.214 and -0.327,-0.367 and -0.617,-1.72 and -1.22,-1.55 and -0.107,0.615 and 0.4,-0.674 and -1.22,-0.759 and -1.45,-0.509 (inactive) and -0.916 (inactive)
COc1ccc(COC(=O)NN=C2C[C@@H](O)[C@@H](O)[C@@H]3[C@@H]4C(=O)N(C(C)(C)C)C(=O)[C@@H]4CC[C@H]23)cc1,1.34,0.797,0.0704,0.816,0.126,0.699,0.453,0.281,0.0873,-1.08 (inactive)
CCOC(=O)NN=C1C[C@@H](O)[C@@H](O)[C@@H]2[C@@H]3C(=O)N(Cc4ccc5c(c4)OCO5)C(=O)[C@@H]3CC[C@@H]12,0.0648,0.449,-0.0156,0.669,0.0164,0.197,1.06,0.225,0.626,0.556 (inactive)
COCn1c2ccccc2c2nnc(C(C)=O)nc21,0.185 and -0.0618,-0.582 and -0.0453,0.0699 and -0.0566,-0.0349 and 0.202,0.295 and 0.221,0.537 and 0.273,-1.22 and -1.45,0.419 and 0.53,-0.114 and -0.144,0.891 (inactive) and 0.305 (inactive)
COc1ccc(O[C@H]2C=C[C@@H](c3ccccc3)O[C@@H]2COC(=O)CCC(C)=NO[C@H](C)c2cn([C@H](CO)Cc3ccccc3)nn2)cc1,2.33 and 1.58,-0.0422 and 0.437,0.142 and -0.0962,0.643 and 0.766,0.125 and 0.326,0.218 and 0.684,-1.04 and -0.144,0.653 and 0.557,0.207 and 0.223,0.845 (inactive) and -0.59 (inactive)
C=CCN(CCCCC)C(=O)C1N(C(C)(C)CO)C(=O)C2C(C(=O)O)C3C=CC21O3 (stereo not given),-0.608 and -2.12,-0.943 and -0.793,-0.132 and -1.41,-2.7 and -1.18,-1.39 and -2.44,-2.46 and -1.74,-0.401 and 0.244,-1.1 and -1.42,-0.356 and -1.51,0.169 (inactive) and 0.977 (inactive)
CC(C)CON=C1C[C@@H](O)[C@@H](O)[C@@H]2[C@@H]3C(=O)N(c4cccc(Oc5ccccc5)c4)C(=O)[C@@H]3CC[C@H]12,0.348,0.347,-0.195,0.202,0.39,0.397,0.0506,0.349,0.196,0.527 (inactive)
C=C[C@H](OC)[C@@H](O)c1ccc(O)c(F)c1,-0.876 and -0.764,-1.22 and -1.21,-0.918 and -0.807,-2.91 and -1.06,-1.25 and -1.48,-0.826 and -1.47,-0.547 and -0.0182,-2.23 and -1.28,-1.47 and 0.129,-0.173 (inactive) and -0.446 (inactive)
COC(=O)C1=C2N(Cc3ccccc3)C(C)=C(C(=O)OC)[C@@H](c3ccccc3)N2C(=O)[C@](O)(C(=O)OC)C1,0.0444 and -0.657,0.644 and 0.0112,0.268 and -0.172,0.985 and 0.0539,0.419 and 0.587,1.71 and 0.858,0.218 and 0.136,0.911 and 0.508,0.526 and -0.342,-0.0132 (inactive) and 0.18 (inactive)
CCOC(=O)CCN1C(=O)[C@H]2[C@H]3[C@H](O)[C@H](O)CC(=NNC(=O)OCC)[C@@H]3CC[C@H]2C1=O,-0.23,0.364,0.366,0.384,-0.124,0.447,0.167,-0.0407,-0.368,0.406 (inactive)
C=CCN(C(=O)C(c1cccs1)N(C(=O)/C=C\C(=O)O)C(C)(C)CO)C(C)(C)C (stereo not given),-0.119 and 1.08,0.0785 and -0.562,-0.033 and 0.193,-0.654 and 0.99,-0.493 and -1.32,-0.454 and -0.588,1.12 and 0.815,-1.35 and -1.25,-0.452 and -0.231,-1.45 (inactive) and -0.975 (inactive)
CC(CO)N1C(=O)[C@@H]2C3C(=O)OCCC=C[C@H]3OC23C=CCN(CCN2CCOCC2)C(=O)[C@@H]13 (stereo not given in full),1.29 and 1.37,-0.795 and -0.0944,0.0101 and 1.02,-0.288 and 0.15,0.319 and -0.0336,-0.454 and -1.45,-0.0837 and -0.32,0.373 and 0.526,-0.0856 and 0.329,-0.272 (inactive) and -0.263 (inactive)
COC(=O)c1c2oc(c1C(=O)OC)C(=O)N[C@@H](Cc1ccccc1)Cn1cc(nn1)C1(CCCCC1)NC(=O)N[C@H](CO)CC2,2.15 and -0.277,1.09 and 0.558,0.105 and 0.0367,1.01 and 0.223,1.38 and 0.484,1.41 and 0.184,1.53 and 3.28,0.956 and 0.506,0.462 and -0.0588,-1.19 (inactive) and -0.739 (inactive)
